Many of the other results were omitted from the sample, so hits are more common in it than they were.
Pf Dd2 inh – blocks in vitro growth of P. falciparum Dd2. P. falciparum Dd2 growth, SYBR Green, 72 h. Potency, µM (series often up to 28.9 µM), for the others: top-dose activity, negative = inhibition, usual class: inhibitors. 120,000 tested, 4.3% active. AID 1347417; active = well fitted inhibition curve with a large enough effect;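 also: plate controls were DMSO vehicle for no effect and reference drug for full effect; nearly all actives have a fitted effect of over 65% in size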
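Readout: SYBR Green fluorescence, 485 nm excitation, 535 nm emission, after ~16 h lysis at 37C. Before that, Dd2-infected red cells (2.5% hematocrit) grew 72 h with compound, 29 uM top final concentration.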
* hit, by the source's call; [ ] = dose if it differs, or a comment. Potency is read from the fitted curve at half-maximal effect.

Screening CCNC(=O)c1cccnc1OC1CCN(C(=O)c2cccc(Cl)c2)C1 (centres undefined) returned Pf Dd2 inh 17%.
`CCOc1ccc(CN2CCc3nc(N4CCN(c5ccccn5)CC4)ncc3C2)cc1OC` gave Pf Dd2 inh -28%.
For Cc1ccc2oc(C(=O)N3CCC(c4nc5ccccc5s4)CC3)c(C)c2c1 the results were Pf Dd2 inh 31%.
Screening COc1ccccc1C(=O)N1CCC(Cc2n[nH]c(C)n2)CC1 returned Pf Dd2 inh 11%.
For O=C(N[C@@H](Cn1ccc(=O)[nH]c1=O)C(=O)O)C1CC1 the results were Pf Dd2 inh 3%[44.1 µM].
`CN1C[C@H]2CN(Cc3cn(C)c4ccccc34)CCN2C1=O` gave Pf Dd2 inh -28%[44.1 µM].
For COc1ccc(CNC(=O)C(=O)Nc2ccc(OC)cc2OC)cc1 the results were Pf Dd2 inh 5.6µM*.
O=C([C@@H]1C[C@@H](c2ccc(F)cc2)N(Cc2ccccc2)C1)N1CCN(c2ccccn2)CC1 was read as Pf Dd2 inh 7.1µM*.
CCn1ccnc1CN1CCC(Oc2ccccc2OC)(C(=O)O)CC1 was read as Pf Dd2 inh -4%.
Screening O=C(Nc1ccc(F)c(F)c1)C1CCN(C(=O)c2ncn3c2COC(c2ccccc2)C3)CC1 (centres undefined) returned Pf Dd2 inh -16%.
For COc1ccc(C(=O)NC2CCCN(c3cc(-c4ccccc4)[nH]n3)C2)cc1 (centres undefined) the results were Pf Dd2 inh -23%.
Screening CCCCNc1nc2ccccc2c2nc(-c3ccccc3)nn12 returned Pf Dd2 inh 3.2µM*.
`CCCN(C(=O)c1nn(-c2ccc(OC)c(Cl)c2)c(=O)c2c1c1ccccc1n2C)c1ccccc1F` gave Pf Dd2 inh 4%.
Screening CCc1cccc(C)c1NC(=O)CCS(=O)(=O)c1cc(Br)cc2c1N(C(=O)C1CC1)CC2 returned Pf Dd2 inh -19%.
COc1cccc(C2C(C(=O)Nc3ccccc3OC)=C(C)Nc3nc4ccccc4n32)c1 (centres undefined) was read as Pf Dd2 inh 7.1µM*.
O=C(Cn1cc(SCc2ccccc2Cl)c2ccccc21)N1CCCCCC1 was read as Pf Dd2 inh -21%.
`COc1ccc(CCNC(=O)c2ccc3c(c2)N(Cc2ccccc2F)C(=O)c2ccccc2S3(=O)=O)cc1OC` gave Pf Dd2 inh inactive.
`Cc1cc(C(=O)N[C@@H]2CCOC[C@H]2OCC(=O)O)sc1-c1ccccc1` gave Pf Dd2 inh 2%.
For Cc1ccc(-c2cc(C(=O)Oc3ccccc3)c3cccc(C)c3n2)cc1 the results were Pf Dd2 inh -10%.
For CCCCC(Sc1nc2cc3c(cc2c(=O)n1CCCC(=O)NCc1ccc(OC)cc1)OCO3)C(=O)OCC (centres undefined) the results were Pf Dd2 inh 7.9µM*.
`COc1cccc(N2C(=O)NC(=NC3CCCC3)C23CCN(C(=O)c2ccccc2)C3)c1` (centres undefined) gave Pf Dd2 inh -21%.
`CC(c1cccs1)N(C)CC1CCCCC1` (centres undefined) gave Pf Dd2 inh 11%[44.1 µM].
COC1CCN(C(=O)c2cnc3c(c2)N(Cc2ccccc2)CCC3)CC1 was read as Pf Dd2 inh -9%[44.1 µM].
Screening O=C1CCN(Cc2cccc(F)c2)CCCC(c2nc(-c3cccnc3)no2)CCN1 (centres undefined) returned Pf Dd2 inh -17%.
`CCCNC(=O)C[C@@H]1CCN(S(=O)(=O)c2c(C)noc2C)C[C@@H]1CC` gave Pf Dd2 inh -5%[44.1 µM].
`O=C(Cc1cccc(F)c1)N1CC(Oc2ccc(-c3nc(-c4ccccc4)no3)cc2)C1` gave Pf Dd2 inh 19%[5.79 µM].
For CN(c1cc(=O)c2ccnc(-c3cccc(CO)c3)c2o1)C1CCOCC1 the results were Pf Dd2 inh inactive.
For CCOC(=O)C1(Cc2ccccc2Cl)CCN(S(=O)(=O)c2ccccc2)CC1 the results were Pf Dd2 inh -18%.
For CCN1c2cc(C(=O)N3CCN(c4ccccc4)CC3)ccc2C(=O)N2CCCCC21 (centres undefined) the results were Pf Dd2 inh inactive.
Cc1ccc(-c2cn3c(n2)sc2cc(C(=O)NCCCN4CCCCC4)ccc23)cc1 was read as Pf Dd2 inh 2.5µM*.
`O=C1NCN(Cc2ccc(Cl)cc2)C12CCN([S+](=O)([O-])c1cccc(C(F)(F)F)c1)CC2` gave Pf Dd2 inh 15%.
Screening Cc1ccc(/C=C/c2onc(C)c2S(=O)(=O)N2CCC(C(=O)Nc3ccc(OC(F)(F)F)cc3)CC2)cc1 returned Pf Dd2 inh 62%.
For Fc1ccccc1OCCC1CCNC1 (centres undefined) the results were Pf Dd2 inh -8%.
For CC(=O)NC1(C)CCN(Cc2cnc(-c3ccccc3OCc3ccccc3)s2)CC1 the results were Pf Dd2 inh 11µM*.
Screening CC1CCCCN1C(=O)CSc1n[nH]c(-c2ccccc2Cl)n1 (centres undefined) returned Pf Dd2 inh 8%.
For CNC(=O)c1noc([C@@H]2CC(F)(F)CN2Cc2cn(C)nc2C)n1 the results were Pf Dd2 inh 33%.
Screening COc1ccc2c(c1)CN(Cc1ccccc1Cl)CC[C@H]1COC(=O)N21 returned Pf Dd2 inh 11µM*.
For CC(=O)NC1(C)CCN(Cc2ccc(-c3ccccc3OCc3ccccc3)cc2)C1 (centres undefined) the results were Pf Dd2 inh 13µM*.
Cc1ccc(C#N)c(N2CCCC(c3nnc(Cn4cccn4)n3C)C2)n1 (centres undefined) was read as Pf Dd2 inh -10%.
`Cc1cc2cc(-c3c(C)noc3C)nc(N3CCCC3)c2o1` gave Pf Dd2 inh -12%[44.1 µM].
For COc1ccc(N2CCN(Cc3nc(-c4ccc(C)cc4)no3)CC2)cc1 the results were Pf Dd2 inh inactive.
Screening Cc1ncoc1C(=O)N1CCCC(c2nnnn2C)C1 (centres undefined) returned Pf Dd2 inh 16%.
Screening Cc1cc(NC(=O)CCc2nc3cccnc3n2Cc2cccs2)ccc1Br returned Pf Dd2 inh 85%[5.79 µM].
CCCCNC(=O)N1CCC2(CC1)C(=O)N(CC(=O)NCC1CCCO1)CN2c1ccccc1 (centres undefined) was read as Pf Dd2 inh inactive.
`Cc1ccc(CCNC(=O)C(C)n2nc(C)c3c(C)n(-c4ccc(C)cc4)nc3c2=O)cc1` (centres undefined) gave Pf Dd2 inh inactive.
For Cc1ccccc1-c1nccn2c(C3CN(Cc4ccc(O)cc4)C3)ncc12 the results were Pf Dd2 inh 11µM*.
`COC[C@@H]1[C@H](C(=O)NCCCc2ccccc2)CCC(=O)N1C` gave Pf Dd2 inh 10%.
For CCN1C(=O)c2ccccc2Sc2ccc(NC(=O)c3ccc(C#N)cc3)cc21 the results were Pf Dd2 inh 23%.
Screening Cc1ccc(CNC(=O)CN2C(=O)C3(SCC(=O)N3c3ccc(F)cc3)c3ccccc32)cc1 (centres undefined) returned Pf Dd2 inh -18%.
Screening CCN1CCN(Cc2cc3ccc(C)cc3nc2-c2ccc(OC)c(OC)c2)CC1 returned Pf Dd2 inh -29%.
For COc1ccc(-n2c(C(C)NC(=O)OCc3ccccc3)nc3cccnc32)cc1 (centres undefined) the results were Pf Dd2 inh -8%.
For CCn1c(C)c(CN2CCc3nc(N(C)C)[nH]c(=O)c3CC2)c2ccccc21 the results were Pf Dd2 inh 30%[5.79 µM].
`COCCc1noc([C@@H]2CN(Cc3ccc4[nH]ccc4c3)C[C@H]2CO)n1` gave Pf Dd2 inh -27%.

Assay outcomes: PubChem, National Center for Advancing Translational Sciences (NCATS)
